Test systems include DU-145 prostate; K-562 leukemia; MALME-3M melanoma; MDA-MB-231 breast; RXF 393 renal; SF-268 CNS; SF-295 CNS; SF-539 CNS; UACC-257 melanoma; M14 melanoma.
Common to all, as to assay: NCI-60 one-dose screen, 48 h (100 = growth as untreated, 0 = no growth, -100 = all killed)
Details in all cases: 10 µM unless noted

Compounds without any hit were thinned out: in the full panel of roughly 83,000, 20% have a hit.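 48-hour exposure, single concentration, 96-well plates; percent growth endpoint where 0 means no net growth. Active: below 10.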 Unmarked numbers belong to inactive results. The source made the active and inactive calls.

Consider `CCN(Cc1ccc(Cl)c(Cl)c1)c1ccc2nc(N)nc(N)c2c1C`, for which the growth with DU-145 prostate was -85.5% (active); in the assay with K-562 leukemia, -83.9% (active); with MALME-3M melanoma it was -84% (active); in the assay on MDA-MB-231 breast it was -84.9% (active); in the assay on RXF 393 renal it was -80.1% (active); in the assay on SF-268 CNS it was -70.1% (active). Moreover, the growth in the assay on SF-295 CNS is -62.8% (active); in the assay with SF-539 CNS, -97.8% (active); with UACC-257 melanoma, -77.7% (active); with M14 melanoma, -70.1% (active).

As to `NC(=S)N/N=C/c1ccc(Cl)cc1`, the growth is 120% with DU-145 prostate; 92.8% in the assay with K-562 leukemia; 109% in the assay on MALME-3M melanoma; 111% with MDA-MB-231 breast; 97.4% in the assay with RXF 393 renal; 109% in the assay on SF-268 CNS. In addition, the growth is 97.4% in the assay on SF-295 CNS, 106% in the assay with SF-539 CNS, 91.7% in the assay with UACC-257 melanoma and 108% with M14 melanoma.

Consider `NC(=O)c1cc2c3ccccc3ccn2c1-c1ccccc1`, for which the growth is 5.57% (active) with DU-145 prostate; 4.64% (active) with K-562 leukemia; 86% with MALME-3M melanoma; 29.3% with MDA-MB-231 breast; 25.5% in the assay on RXF 393 renal; 22% with SF-268 CNS. Moreover, the growth is 4.09% (active) with SF-295 CNS, -19.7% (active) in the assay with SF-539 CNS, 64.9% with UACC-257 melanoma and 11.3% in the assay with M14 melanoma.

Consider `O=S1(=O)c2ccccc2Oc2ccccc21`, for which the growth is 107% in the assay on DU-145 prostate; 114% in the assay with K-562 leukemia; 110% in the assay on MALME-3M melanoma; 110% in the assay with MDA-MB-231 breast; 90.7% in the assay on RXF 393 renal; 107% in the assay with SF-268 CNS. The growth was 91.8% with SF-295 CNS, 96.1% in the assay with SF-539 CNS, 103% in the assay with UACC-257 melanoma and 101% in the assay on M14 melanoma.

Turning to `NC(=O)OCCO`, the growth in the assay on DU-145 prostate was 104%; with K-562 leukemia it was 82.9%; in the assay on MALME-3M melanoma it was 84.7%; with MDA-MB-231 breast, 109%; in the assay on RXF 393 renal, 110%; with SF-268 CNS it was 97.7%. Besides, the growth with SF-295 CNS is 106%; in the assay with SF-539 CNS, 108%; in the assay on UACC-257 melanoma, 95.6%; with M14 melanoma, 94.6%.

Take `Nc1nc(Cl)cc(Cl)n1`: the growth is 108% in the assay on DU-145 prostate; 92.3% in the assay with K-562 leukemia; 90.8% in the assay on MALME-3M melanoma; 114% in the assay with MDA-MB-231 breast; 102% in the assay with RXF 393 renal; 100% in the assay on SF-268 CNS. In addition, the growth is 106% in the assay with SF-295 CNS, 107% in the assay with SF-539 CNS, 85.5% in the assay with UACC-257 melanoma and 96.4% in the assay on M14 melanoma.

Consider `O=C(Nc1cccc(Cl)c1)c1ccc(Cl)cc1Cl`, for which the growth with DU-145 prostate was 99.3%; in the assay on K-562 leukemia, 90.9%; in the assay on MALME-3M melanoma, 96.6%; in the assay with MDA-MB-231 breast it was 97.9%; in the assay on RXF 393 renal it was 110%; with SF-268 CNS, 96.2%. The growth was 94.6% in the assay on SF-295 CNS, 103% with SF-539 CNS, 99.7% in the assay with UACC-257 melanoma and 93.7% with M14 melanoma.

As to `Cc1cc(Cc2ccccc2)c(O)c(Cc2ccccc2)c1`, the growth is 103% in the assay on DU-145 prostate; 82.6% in the assay on K-562 leukemia; 103% in the assay with MALME-3M melanoma; 91.6% in the assay on MDA-MB-231 breast; 88.2% with RXF 393 renal; 93.4% with SF-268 CNS. Also, the growth with SF-295 CNS was 101%; in the assay on SF-539 CNS, 101%; in the assay on UACC-257 melanoma it was 93.4%; in the assay on M14 melanoma, 91.5%.

For the compound `CCOC(=O)C(C#N)=C1CCN(C)CC1`, the growth in the assay with DU-145 prostate is 123%; with K-562 leukemia, 116%; with MALME-3M melanoma, 124%; with MDA-MB-231 breast, 119%; with RXF 393 renal it was 115%; in the assay on SF-268 CNS it was 102%. The growth in the assay with SF-295 CNS is 103%; in the assay with SF-539 CNS, 105%; in the assay on UACC-257 melanoma, 93.9%; in the assay on M14 melanoma, 105%.

With `Cc1ccc(NC(=O)c2ccccc2Cl)cc1`, the growth in the assay with DU-145 prostate was 112%; with K-562 leukemia, 99.6%; in the assay on MALME-3M melanoma, 123%; with MDA-MB-231 breast, 118%; with RXF 393 renal it was 108%; in the assay on SF-268 CNS it was 109%. The growth in the assay on SF-295 CNS was 108%; in the assay on SF-539 CNS, 107%; in the assay with UACC-257 melanoma it was 131%; with M14 melanoma it was 114%.

Consider `O=C1Nc2ccccc2/C1=C\c1ccccc1O`, for which the growth in the assay with DU-145 prostate was 88.6%; in the assay on K-562 leukemia it was 73.1%; with MALME-3M melanoma it was 78%; in the assay with MDA-MB-231 breast, 83.6%; with RXF 393 renal, 106%; in the assay with SF-268 CNS it was 89.7%. In addition, the growth in the assay on SF-295 CNS is 96.6%; in the assay with SF-539 CNS, 88.7%; in the assay on UACC-257 melanoma, 94%; in the assay with M14 melanoma, 85.6%.

Consider `CC(=O)c1cc(O)ccc1O`, for which the growth with DU-145 prostate is 114%; in the assay on K-562 leukemia, 91.7%; in the assay on MALME-3M melanoma, 111%; in the assay with MDA-MB-231 breast it was 96.6%; in the assay with RXF 393 renal, 88.8%; in the assay with SF-268 CNS, 109%. The growth was 104% with SF-295 CNS, 92.5% in the assay on SF-539 CNS, 104% in the assay on UACC-257 melanoma and 101% with M14 melanoma.

`CC(C)c1ccc(C(=O)OCCCl)cc1`: the growth with DU-145 prostate was 117%; in the assay on K-562 leukemia, 103%; with MALME-3M melanoma, 89.9%; in the assay with MDA-MB-231 breast, 105%; in the assay with RXF 393 renal it was 41.8%; in the assay on SF-268 CNS it was 112%. Further, the growth was 83.8% in the assay on SF-295 CNS, 104% in the assay on SF-539 CNS, 95.3% in the assay on UACC-257 melanoma and 93.6% in the assay on M14 melanoma.

Consider `Cc1c(Cl)cccc1NC(=S)NC(=O)c1ccccc1`, for which the growth in the assay with DU-145 prostate was 111%; in the assay on K-562 leukemia, 79.7%; in the assay on MALME-3M melanoma it was 89.4%; in the assay with MDA-MB-231 breast, 90.2%; in the assay on RXF 393 renal, 85.5%; with SF-268 CNS it was 109%. Also, the growth was 85.1% in the assay with SF-295 CNS, 100% with SF-539 CNS, 88.9% with UACC-257 melanoma and 115% in the assay on M14 melanoma.

These data come from PubChem BioAssay (NCI).
